Assay results as given in PubChem BioAssay (NCI).
Compounds without any hit were thinned out: in the full panel of roughly 79,000, 15% have a hit. Activity calls are given as the source filed them. No stated cut-off is given here; in the data, active means growth inhibition above about 70%; inactive means the rest.

What was measured:
[1] = NCI Yeast Anticancer Drug Screen. Data for the rad50 strain (AID 155);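 further: 0% = growth of vehicle-only cultures of the same strain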; conditions: S. cerevisiae rad50 strain growth inhibition; at 50.0 µM; active compounds read high
In short: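 Vehicle-treated cultures provide the reference for the growth inhibition reported for compound-exposed, repair-deficient yeast.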

[2] = NCI Yeast Anticancer Drug Screen. Data for the mec2-1 strain (AID 157); conditions: S. cerevisiae mec2-1 strain, at 50.0 µM, active compounds read high
In short: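 Strain: mec2-1 (DNA repair/cell cycle alteration). Compound exposure, then growth measured; inhibition expressed relative to vehicle.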

[3] = NCI Yeast Anticancer Drug Screen. Data for the sgs1 mgt1 strain (AID 161);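 further: 0% = growth of cultures given vehicle only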; conditions: S. cerevisiae sgs1 mgt1 strain, at 50.0 µM, active compounds read high
In short: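 Read-out: growth inhibition vs vehicle controls. Cells: mutant yeast strain deficient in DNA damage repair.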

[4] = NCI Yeast Anticancer Drug Screen. Data for the cln2 rad14 strain (AID 165);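 further: 0% = growth equal to vehicle treated cultures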; conditions: S. cerevisiae cln2 rad14 strain, at 50.0 µM, active compounds read high
In short: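 Compounds are applied to the cln2 rad14 yeast strain, and growth is then compared with that of vehicle-treated cultures to give inhibition.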

[5] = NCI Yeast Anticancer Drug Screen. Data for the bub3 strain (AID 167); conditions: S. cerevisiae bub3 mutant strain, at 50.0 µM, active compounds read high
In short: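 Mutant yeast screening strain plus compound; vehicle-treated cultures serve as the 0% inhibition reference.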

[6] = NCI Yeast Anticancer Drug Screen. Data for the mlh1 rad18 strain (AID 175); conditions: S. cerevisiae mlh1 rad18 strain growth inhibition; at 50.0 µM; active compounds read high
In short: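 Read-out is yeast growth inhibition, calculated against vehicle-only controls. The compound was applied to a strain engineered with DNA damage repair alterations.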

Structure (SMILES)	growth inhibition [1]	growth inhibition [2]	growth inhibition [3]	growth inhibition [4]	growth inhibition [5]	growth inhibition [6]
CC1(c2ccccc2)CCC(=O)NC1=O (stereo unspecified)	7.2% (inactive)	19.6% (inactive)	14.6% (inactive)	32.5% (inactive)	7.85% (inactive)	38.6% (inactive)
N#Cc1cccc([N+](=O)[O-])c1	-17.7% (inactive)	0.3% (inactive)	-26.6% (inactive)	30.8% (inactive)	-9.7% (inactive)	-18.9% (inactive)
CC1(C(=O)O)C2[Se]c3cc[se]c3C2C1(C)C(=O)O (stereo unspecified)	-2.5% (inactive)	9.8% (inactive)	-8.15% (inactive)	-20.8% (inactive)	1% (inactive)	-4.7% (inactive)
C=COC(=O)NC(C(=O)O)C(C)CC (stereo unspecified)	43.1% (inactive)	18.6% (inactive)	44.4% (inactive)	24.9% (inactive)	-5.35% (inactive)	34.9% (inactive)
NC(=S)c1cc(N(CCCl)CCCl)c([N+](=O)[O-])cc1[N+](=O)[O-]	22.4% (inactive)	-0.25% (inactive)	8.85% (inactive)	8.85% (inactive)	-11.6% (inactive)	-22.5% (inactive)
COC(=O)C[CH2][Sn]([CH2]CC(=O)OC)([c]1ccccc1)[c]1ccccc1	7.95% (inactive)	30.7% (inactive)	-6.7% (inactive)	-15.7% (inactive)	14.4% (inactive)	-25.4% (inactive)
O=S1(N2CC2)=NP(N2CC2)(N2CC2)=NP(N2CC2)(N2CC2)=N1 (stereo unspecified)	-20.9% (inactive)	-22.5% (inactive)	-16.8% (inactive)	11.2% (inactive)	-33% (inactive)	-67.1% (inactive)
C1CN1[PH+](N1CC1)N1CC1.[C-]#[O+].[C-]#[O+].[C-]#[O+].[C-]#[O+].[C-]#[O+].[Cr]	-5.55% (inactive)	-4.65% (inactive)	-0.75% (inactive)	-11.8% (inactive)	2.4% (inactive)	-17.3% (inactive)
O=[N+]([O-])O.[NH-]C1CCCCC1[NH-].[NH-]C1CCCCC1[NH-].[OH-].[OH-].[Pt+4].[Pt+4] (stereo unspecified)	49.8% (inactive)	-4.8% (inactive)	-29.3% (inactive)	-5.45% (inactive)	-41% (inactive)	30.2% (inactive)
O=C1c2c(ccc3ccccc23)CN2CCCCC12 (stereo unspecified)	42.2% (inactive)	19.6% (inactive)	61.9% (inactive)	14% (inactive)	40.4% (inactive)	45.2% (inactive)
Cc1cc(N(CCCl)CCCl)ccc1C=Nc1ccccc1F	8.3% (inactive)	-5.4% (inactive)	3.6% (inactive)	-40.4% (inactive)	6.85% (inactive)	0.5% (inactive)
COc1cc2c(cc1O)C(=O)O[C@@H]1CC=C3CCN(C)[C@H]3[C@H]21	3.4% (inactive)	11.3% (inactive)	-7.3% (inactive)	7.1% (inactive)	-37.4% (inactive)	19.8% (inactive)
O=C([O-])C[OH+]c1ccc(Cl)cc1Cl.O=C([O-])C[OH+]c1ccc(Cl)cc1Cl.[Ni+2]	10.3% (inactive)	21.6% (inactive)	18.9% (inactive)	3.1% (inactive)	3.85% (inactive)	41.5% (inactive)
C1CC[N-]CC1.CC(=N\O)/C(C)=N/O.CC(=N\O)/C(C)=N/O.C[CH-]C(C)O.[Co+2]	-2% (inactive)	-7.15% (inactive)	36.3% (inactive)	8.2% (inactive)	-13.1% (inactive)	39.9% (inactive)
O=[N+]([O-])c1cccc(/C=C/C=C/c2ccc(Cl)c(S(=O)(=O)F)c2)c1	7.95% (inactive)	14.4% (inactive)	-39.5% (inactive)	6.5% (inactive)	9.05% (inactive)	-7.1% (inactive)
O=P1(N(CCCl)CCCl)OC(c2ccccc2)=CCN1c1ccccc1 (stereo unspecified)	0.6% (inactive)	20.1% (inactive)	57.2% (inactive)	32.4% (inactive)	50% (inactive)	34.6% (inactive)
ClCc1ccco1	0.35% (inactive)	2.4% (inactive)	10.6% (inactive)	-11.4% (inactive)	23.6% (inactive)	36.2% (inactive)
CCN(CCCl)c1cc(CN(C)C)cc(NC(=O)c2ccc(C(=O)Nc3ccccc3)cc2)c1	0.7% (inactive)	-18.4% (inactive)	5% (inactive)	26.2% (inactive)	23.9% (inactive)	12.4% (inactive)
O=[N+]([O-])CCCl	3.8% (inactive)	2.1% (inactive)	-3.4% (inactive)	3.9% (inactive)	3.95% (inactive)	-3.9% (inactive)
CC(O)CCC(=O)c1ccoc1 (stereo unspecified)	6.4% (inactive)	10.7% (inactive)	1.45% (inactive)	8.15% (inactive)	14.3% (inactive)	-71.7% (inactive)
COc1ccccc1N	-2.9% (inactive)	1.25% (inactive)	4.3% (inactive)	-8.05% (inactive)	-9.45% (inactive)	-17.4% (inactive)

Structure (SMILES)	growth inhibition [1]	growth inhibition [2]	growth inhibition [3]	growth inhibition [4]	growth inhibition [5]	growth inhibition [6]
O=C1NC(=S)NC(=O)C1=Cc1ccc(-c2ccccc2)cc1	33.1% (inactive)	-12% (inactive)	16.7% (inactive)	15.6% (inactive)	13.3% (inactive)	15.3% (inactive)
CCOC(=O)CC1=N/C(=N/C(=N)N[N+](=O)[O-])SC1	7.45% (inactive)	-5.3% (inactive)	10.4% (inactive)	7.6% (inactive)	15.3% (inactive)	16% (inactive)
CCCNC(Cc1ccccc1)c1ccccc1 (stereo unspecified)	-7.95% (inactive)	-9.25% (inactive)	3.4% (inactive)	-10.1% (inactive)	-0.7% (inactive)	-1% (inactive)
CCOP(=O)(Oc1ccc([N+](=O)[O-])cc1)c1cccc(Br)c1 (stereo unspecified)	41.5% (inactive)	19.5% (inactive)	54% (inactive)	41.3% (inactive)	38.5% (inactive)	25% (inactive)
COC(=O)C1=CO[C@@H](C)[C@@H]2CN3CCc4c([nH]c5cc(OC)ccc45)[C@H]3C[C@H]12	-43.8% (inactive)	-32.6% (inactive)	-34% (inactive)	-30.1% (inactive)	-2.05% (inactive)	-41% (inactive)
c1ccc2c(c1)ccc1[s+]cccc12	69.4% (inactive)	23.2% (inactive)	35.7% (inactive)	25.4% (inactive)	16.1% (inactive)	76% (active)
COc1cc([C@@H]2c3cc4c(c(O)c3C[C@H]3COC(=O)[C@@H]32)OCO4)cc(OC)c1O	17.8% (inactive)	-13.9% (inactive)	14.2% (inactive)	9.4% (inactive)	7.2% (inactive)	-14.7% (inactive)
O=C(OCC1CCCN2CCCCC12)c1cccnc1 (stereo unspecified)	7.7% (inactive)	-10.8% (inactive)	-28.3% (inactive)	14.9% (inactive)	-8.5% (inactive)	-25.3% (inactive)
N#CCCCCCBr	1.05% (inactive)	-19.1% (inactive)	23% (inactive)	10.8% (inactive)	17.9% (inactive)	19.4% (inactive)
CCCNP(=S)(NCCC)NCCC	1% (inactive)	-10.4% (inactive)	8.5% (inactive)	-16.4% (inactive)	0% (inactive)	22% (inactive)
NC(=NCCCC(NCc1ccccc1)C(=O)O)N[N+](=O)[O-] (stereo unspecified)	16.3% (inactive)	17.6% (inactive)	16.6% (inactive)	16.9% (inactive)	6.85% (inactive)	16.1% (inactive)
CC1(C)CC(OP(=O)(Cl)OC2CC(C)(C)N(O)C(C)(C)C2)CC(C)(C)N1O	1.8% (inactive)	-0.75% (inactive)	7.85% (inactive)	-7.35% (inactive)	1.1% (inactive)	-7.65% (inactive)
COc1ccc([Se]c2ccc(OC)cc2)cc1	0% (inactive)	-15.5% (inactive)	-7.15% (inactive)	-13.6% (inactive)	21.4% (inactive)	-4.55% (inactive)
BrCCCCCCBr	-5.65% (inactive)	5.8% (inactive)	3.25% (inactive)	-29.3% (inactive)	5.6% (inactive)	5.4% (inactive)
CC(=O)OC1CCC2C3CCC4CC5(CCC4(C)C3CCC12C)CO5 (stereo unspecified)	-2.45% (inactive)	-10.7% (inactive)	-26.2% (inactive)	1.2% (inactive)	1.75% (inactive)	1.2% (inactive)
O=P(Oc1ccccc1)(Oc1ccccc1)C(O)C(Cl)(Cl)Cl (stereo unspecified)	7.55% (inactive)	-2.55% (inactive)	-0.3% (inactive)	6.5% (inactive)	4% (inactive)	5.45% (inactive)
CC([NH-])C(=O)O.CC([NH-])C(=O)O.[Cu+2] (stereo unspecified)	-0.95% (inactive)	11.3% (inactive)	15.6% (inactive)	-40.1% (inactive)	-15.9% (inactive)	19.6% (inactive)
CCC[CH2][Sn]([CH3])([CH3])[CH2]CC[N+](C)(C)C	21.3% (inactive)	5.55% (inactive)	16.9% (inactive)	45% (inactive)	10.8% (inactive)	13.5% (inactive)
O=[N+]([O-])c1ccc(OCc2ccc(COc3ccc(S(=O)(=O)F)cc3)cc2)c(Cl)c1	-0.6% (inactive)	-8.15% (inactive)	-2.3% (inactive)	-6.35% (inactive)	-7.6% (inactive)	-7.5% (inactive)
NC(P(=O)(O)O)P(=O)(O)O	4.15% (inactive)	-1.2% (inactive)	16.7% (inactive)	15.3% (inactive)	18.4% (inactive)	7.1% (inactive)
